# High-throughput results as filed in PubChem BioAssay.
# DRD3 agonist = agonists of human D3 dopamine receptor; P35462; D3R DiscoveRx beta-arrestin cells, luminescence, 90 min; max activation, %; hit rate 0.58% among 410,000; AID 652048; in the data active means max activation above about 30%; further: 0% is about no effect
#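 Agonist mode: compounds and dopamine controls were applied to plated cells for 90 min at 37 degrees C after an overnight attachment at 1500 cells/well. Luminescent read-out followed 30 - 60 minutes at room temperature with DiscoveRx detection reagent.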
# D1 antagonist = blocks dopamine activation of the human D1 receptor. activity change, negative = inhibition, % at 10 µM. HEK293 TREx D1 cells, calcium flux, dopamine EC80; stronger effect = lower value. hit rate 3.2% among 360,000; in the data active means activity change below about -30%; further: on the % scale 0 is the no-effect control and ±100 the full control effect
#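 Compound effects on dopamine-evoked calcium signalling were measured in tetracycline-induced HEK293 Trex D1 cells. Dopamine at EC80 followed a 180 s compound pre-read, and fluorescence was tracked kinetically for 180 s more.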
# D3 antag = D3 dopamine receptor (human) antagonism | P35462 | D3R cells, DiscoveRx beta-arrestin luminescence, antagonist mode; stronger effect = lower value | max response, negative = inhibition, % | hit rate 2.5% among 360,000 | AID 652054; in the data active means max response below about -50%; inconclusive means no clear call, values can overlap the other calls; further: on the % scale 0 is the no-effect control and ±100 the full control effect
#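 Cells plated overnight at 1500 cells/well, then exposed to library compounds with dopamine controls for 90 minutes at 37 degrees C. DiscoveRx reagent added for 30–60 minutes at room temperature; luminescence read, quantitative HTS format.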
# ERG-DNA inh = inhibitors of human ERG Ets domain-DNA interaction; Potency, µM (series often up to 76.9 µM), for inactives: at the top dose FP activity, negative = inhibition, hits mostly inhibitors; hit rate 0.028% among 370,000; fluorescence polarization, His-ERG Ets domain / labelled DNA; P11308; AID 624246; active means well fitted inhibition curve with a large enough effect in the polarisation, with a control signal flat; inconclusive means small, poorly fitted or top-dose-only effect, or effect the other way, or a change in a side signal; inactive means no such curve, though single readings can be large or run the other way; the % refers to the polarisation;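 further: polarization taken with two DNA probes labelled with fluorescein and Texas red; potency means the concentration at half of the fitted maximal effect; % of control where 0% means no effect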
# Target sequence (P11308 whole entry, looked up, the tested form may be a part): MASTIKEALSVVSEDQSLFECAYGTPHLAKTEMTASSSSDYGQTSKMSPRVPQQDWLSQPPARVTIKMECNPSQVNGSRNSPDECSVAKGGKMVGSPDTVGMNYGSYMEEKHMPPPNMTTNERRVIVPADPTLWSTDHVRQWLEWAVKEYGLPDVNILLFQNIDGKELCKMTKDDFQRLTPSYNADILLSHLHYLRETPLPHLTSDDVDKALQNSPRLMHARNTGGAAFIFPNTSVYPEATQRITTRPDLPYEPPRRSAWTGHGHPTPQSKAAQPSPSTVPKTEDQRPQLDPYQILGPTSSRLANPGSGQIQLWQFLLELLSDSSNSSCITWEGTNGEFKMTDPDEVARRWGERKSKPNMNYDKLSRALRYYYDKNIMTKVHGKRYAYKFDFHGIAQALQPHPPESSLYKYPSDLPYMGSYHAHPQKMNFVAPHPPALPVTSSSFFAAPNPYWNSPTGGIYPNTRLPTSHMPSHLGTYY
#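 His-tagged ERG Ets domain (1 uM in the protein solution; 300mM KCl, 50mM Tris-HCl, 1mM EDTA, 1mM DTT, pH 7.5) received compound, then a probe mix of 5 nM fluorescein-DNA and 100nM Texas-615-DNA. Fluorescence polarization was read for both dyes.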
# D1 agonist = activates the human D1 dopamine receptor; P21728; HEK293 T-REx D1 cells, calcium flux, agonist mode; activation, % at 2 µM; hit rate 1% among 360,000; in the data active means activation above about 30%; further: 0% is about no effect
#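 Inducible HEK293 T-REx D1 cells, force-coupled to calcium signalling, were plated at 4000 cells/well with tetracycline and held overnight at 30 C. After no-wash calcium dye loading, compound-evoked calcium rise over 180 s flagged agonists.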
# D1 PAM = human D1 dopamine receptor positive modulation | P21728 | HEK293 TREx D1 cells, calcium flux, dopamine EC20 potentiation | potentiation, % at 10 µM | hit rate 0.036% among 360,000 | AID 504651; in the data active means potentiation above about 30%; further: 0% is about no effect
# An asterisk follows results filed as active; u = inconclusive; x = not tested or not shown; ! = not confirmed by another sample. In the library only some 6.1% were active in any assay of this set; here they are far more common.
SMILES,DRD3 agonist,D1 antagonist,D3 antag,ERG-DNA inh,D1 agonist,D1 PAM
CC(Oc1ccc(Br)cc1)C(=O)N(Cc1ccccc1)c1c(N)n(Cc2ccccc2)c(=O)[nH]c1=O (stereo not given),-5,x,-61*,x,x,x
COc1ccccc1CNCC(c1ccccc1)c1ccccc1,x,-19,x,x,14,x
Cc1ccccc1CCNC(=O)C1CCC(=O)N(CCc2cccc(F)c2)C1 (stereo not given),7,-4,6,6%,1,0
CCN(CC)C(=O)CSc1nsc(SCC(=O)N(CC)CC)c1C#N,-3,-6,-55*,4%,4,4
Cc1c(N=Cc2c(O)n(C)c(=O)c3ccccc23)c(=O)n(-c2ccccc2)n1C,33*,9,42,-7%,-1,-5
COc1cc(/C=C2\NC(=S)N(C)C2=O)ccc1O,4,-5,0,37%,16,-2
CCOC(=O)N1CCC(NC(=O)CSCc2nc(-c3ccc(OCC)cc3)oc2C)CC1,6,-19,19,u,5,-1
O=C(C[n+]1ccc(C(=O)c2ccccc2)cc1)Nc1ccc(C(F)(F)F)cc1,-13,-43*,-11,-6%,2,-3
Cc1ccc2cc(NC(=O)c3ccc(C(C)(C)C)cc3)ccc2n1,12,-15,19,-14%,0,1
O=C(C1CCCN(Cc2cc(Br)ccc2O)C1)N1CCCCC1 (stereo not given),-18,-15,-22,7%,3,-1
OC(CNCCC(c1ccccc1)c1ccccc1)COc1ccccc1 (stereo not given),-12,-61*,-26,19%,11,-6
CCCCn1c(-c2csc(CCC)c2)n[nH]c1=S,4,-13,-10,-6%,57*,-3
CCOc1ccc(N=C2NC(=O)C(CC(=O)O)S2)cc1 (stereo not given),2,-4,21,16%,3,-3
O=C(c1cccc(C(F)(F)F)c1)C1CCCN(Cc2cccn2-c2ncccn2)C1 (stereo not given),-17,9,-54*,7%,14,-3
OC(CN1CCN(c2ccccn2)CC1)Cn1c2ccc(Cl)cc2c2cc(Cl)ccc21 (stereo not given),45*,3,52,2%,0,-1
CC1CCCCN1C(=O)c1cc(-c2ccc3c(c2)OCO3)on1 (stereo not given),4,-5,-7,-8%,6,1
C=CCn1c(-c2ccccc2)c[nH]c1=S,-3,7,-68*,9%,6,-4
COc1cccc(N2C(=O)CSC23C(=O)N(CC(=O)Nc2cc(C)ccc2C)c2ccccc23)c1 (stereo not given),5,-25,x,3%,2,1
Cc1c(C#N)sc(C(N)=O)c1C,0,-3,10,-7%,5,17
COc1ccc(-c2nnc(SCC(=O)N3CCC(Cc4ccccc4)CC3)o2)cc1OC,38*,6,49,5%,-1,3
Cc1nnc(SCC(=O)NCC2CCCO2)n1Cc1ccccc1 (stereo not given),78*,x,-8,-7%,x,x
Cc1ccc(Cl)cc1-c1cc(C(=O)NCC2CCCCC2)[nH]n1,-23,x,-70*,x,x,x
CCCc1sc(N)nc1-c1ccc(C)cc1,9,-60*,0,5%,4,-4
Cc1c(NC(=O)c2cc3ccccc3oc2=O)c(=O)n(-c2ccccc2)n1C,-1,36,-9,x,0,2
OC(CN1CCCCC1)Cn1c2ccc(Cl)cc2c2cc(Cl)ccc21 (stereo not given),-35,13,u,-5%,35*,-4
SMILES,DRD3 agonist,D1 antagonist,D3 antag,ERG-DNA inh,D1 agonist,D1 PAM
C#CCOCCOCCOCCNc1nc(N2CCN(C(=O)CCCCCCCCCCNC(=O)[C@H](CCCCN)n3cc(C[C@@H](C)CC)nn3)CC2)nc(N2CCN(C(=O)CCCCCCCCCCNC(=O)[C@H](CCCN=C(N)N)n3cc(C[C@@H](C)CC)nn3)CC2)n1,-13,-12,-76*,26%,2,-8
CCOC(=O)C1(CCOc2ccccc2)CCN(Cc2ccc(O)c(Cl)c2)CC1,-17,-39*,-69*,-2%,24,-6
O=C1C2C3C=CC(C4CC34)C2C(=O)N1/N=C/c1ccc(-c2cccc([N+](=O)[O-])c2)o1 (stereo not given),17,-4,2,-17%,8,0
COCCNC(=S)Nc1ccc(Cl)c(Cl)c1,0,-9,26,-3%,18,-5
O=C(O)CCCNc1cc(N2CCN(C(=O)c3ccco3)CC2)c2noc3c2c1C(=O)c1ccccc1-3,6,5,3,83%,1,-3
CC(Cc1cccs1)NC(=O)c1cccs1 (stereo not given),0,-2,17,5%,3,-4
CCS(=O)(=O)N1N=C(c2cccc(NS(C)(=O)=O)c2)CC1c1cccs1 (stereo not given),-4,-1,-6,22%,3,1
Cc1c(CNC2CCCCCC2)c(C(=O)O)c(C)n1Cc1ccc(F)cc1,-6,0,x,0%,0,-1
CCc1ccc(NS(=O)(=O)c2cc(-c3cnc(C4CC4)o3)ccc2C)cc1,-19,2,x,4%,3,1
COc1ccccc1/C=N/NC(=O)CC(=O)NCc1ccccc1,-8,-5,-24,2%,4,-5
CCn1c(NC(=O)c2ccc(COc3ccc(C)cc3[N+](=O)[O-])o2)nc2ccccc21,37*,-17,10,9%,2,-2
CC(C)c1cccc(-c2csc(C(O)c3ccco3)n2)c1 (stereo not given),1,x,2,x,x,x
COc1ccc(C(=O)C2CCCN(Cc3cc(Cl)ccc3O)C2)c(OC)c1 (stereo not given),-20,-23,-54*,3%,6,2
CCC1(C)Cc2c(sc3nc(SC)n(-c4ccc(C)cc4)c(=O)c23)CO1 (stereo not given),-10,11,x,1%,-2,0
O=C(O)c1ccc(C2CCCCC2)cn1,-9,-17,-95*,-9%,2,2
CC(=O)N1CCc2cc(S(=O)(=O)NCCCN3CCN(Cc4ccccc4)CC3)ccc21,4,-14,u,1%,1,1
Cc1ccc(C(=O)NCCSc2c(C)[nH]c3ccccc23)cc1[N+](=O)[O-],1,-70*,-3,2%,0,-11
CCOC(=O)c1sc2nc(C)nc(NCc3ccc(F)cc3)c2c1C,-5,3,36,20%,4,1
CCOc1c2ccc(C(=O)NCc3ccc4c(c3)OCO4)cc2nn1CC,13,-3,-52*,13%,2,-8
O=C(NCCN1CCCCC1)c1cc(OCC(F)(F)F)ccc1OCC(F)(F)F,1,8,-53*,8%,0,-2
COc1ccc(NC(=O)NNC(=O)COc2ccc3ccccc3c2)cc1OC,-8,-49*,-11,3%,1,9
